# Laboratory results published in ChEMBL document CHEMBL3433997, “St. Jude Leishmania screening dataset” (2016).
# Molecular target: Hexose transporter 1 (Plasmodium falciparum) (UniProt O97467)
# Assay: ST_JUDE_LEISH: Cytotoxicity at 2uM final concentration against transgenic Leishmania Mexicana promastigotes LmPfHT that are glucose transport deficient and complemented with the Plasmodium falciparum hexose transporter. Activity is measured by DNA content using SYBR green in vitro
# Assay type: functional
row,SMILES,inhibition [%]
1,Cc1cccc2nc(-c3ccc(-c4ccc(NC(=O)C(C)CN(C)C)cc4)s3)[nH]c12 (stereo not given),6.11
2,CCOc1cc(Br)c(C(C)NC(=O)c2ccccc2)cc1OCC (stereo not given),0.92
3,O=C(/C=C/c1ccc(Cl)c(Cl)c1)NCCCCCN1CCCC(CNS(=O)(=O)c2ccc(F)cc2)C1 (stereo not given),-0.91
4,Cc1cc(N)c2cc(NC(=O)c3ccc4ccccc4c3)ccc2n1,4.64
5,COc1ccccc1CNC(=O)C(=O)Nc1c(-c2ccccc2)[nH]c2ccccc12,-4.12
6,CN(CCC(O)c1ccc(Cl)c(Cl)c1)CC1CC1C(=O)c1ccccc1 (stereo not given),4.62
7,Fc1ccc2[nH]c(-c3ccc(-c4cccc(CN5CCN(c6ccncc6)CC5)c4)cc3)nc2c1,1.42
8,N#Cc1ccc(N(CCOC(=O)c2ccc(Br)s2)Cc2ccccc2C(F)(F)F)cc1C(F)(F)F,4.9
9,Cc1cc(CNC(=O)[C@H](CC2CCCCC2)Nc2ccc(C#N)c3ccccc23)c(C(F)(F)F)o1,1.57
10,CN1CCN(c2nsc3ccc(-c4ccc(NC(=O)Nc5cc(C(F)(F)F)ccc5F)cc4)cc23)CC1,1.74
11,O=C(Nc1cc(Cl)cc(Cl)c1)Nc1ccnc2ccccc12,2.02
12,CC(C)(C)OC(=O)C1CCCN(Cc2ccc(-c3cccc(-c4nc5ccccc5[nH]4)c3)cc2)C1 (stereo not given),3.25
13,O=S(=O)(NCCN1CCCC1)c1cccc(-c2ccc(CNCc3ccsc3)cc2)c1,1.13
14,CCOCCCNc1sc(S(=O)(=O)c2ccccc2)nc1S(=O)(=O)c1ccc(C)cc1,8.79
15,CC(C)(C(=O)Nc1ccc(C2CCC(NCC3CC3)CC2)c(Cl)c1)c1cccc(OC(F)F)c1 (stereo not given),8.75
16,Cc1cc(CN2C(=O)C(c3ccccc3)(c3ccccc3)N=C2N)c(C(F)(F)F)o1,9.85
17,Cc1nnc2c(NC(=O)NC3CCCC3)cc3ccc(-c4cccc(CN5CCN(C)CC5)c4)cc3n12,6.49
18,CC(=O)Nc1ccc(CN2CCC(NC(=O)c3ccc(-c4cccc(C(F)(F)F)c4)s3)CC2)cc1,0.42
19,O=C(CCc1c[nH]cn1)Nc1cccc(-c2ccc(-c3nc4ccccc4[nH]3)cc2)c1,4.68
20,COc1cc(NC(=O)c2c(-c3c(Cl)cccc3Cl)noc2C)c(OC)cc1Cl,4.65

row,SMILES,inhibition [%]
1,O=C(NCCCCN1CCC(c2ccc3c(c2OC(=O)c2ccc(NC(=O)c4ccc(Cl)cc4)cc2)CCCC3)CC1)c1ccc(NC(=O)c2ccc(Cl)cc2)cc1,0.15
2,CN(c1ccc2c(c1)nc(Nc1cc(C(C)(C)C)on1)n2C)c1ccnc(Nc2ccc(CS(C)(=O)=O)cc2)n1,0.41
3,Cn1nccc1C(=O)NCCNCc1cccc(-c2csc(-c3nc4ccccc4[nH]3)c2)c1,8.22
4,O=C(NCC1CCN(CCN2CCC(c3cn(CCO)c4ccccc34)CC2)CC1)c1ccc(-c2ccc(C(F)(F)F)cc2)cc1,5.41
5,COc1ccc2[nH]ccc(=NN=Cc3cccc(Cl)c3)c2c1,14.8
6,N=C(NCCc1ccc(Cl)cc1)c1ccc(Cl)c(Cl)c1,2.64
7,Cc1cc(NC(=O)Nc2cccc(Cl)c2Cl)c2ccccc2n1,6.44
8,O=C(NCCc1ccc(O)cc1)n1c2ccccc2c2ccccc21,4.05
9,CC[C@H](C)CNC(=O)c1cncc(-c2ccc(CNCC3CNCCCO3)cc2)c1 (stereo not given in full),-2.12
10,C=C[C@H]1CN(CCCCCCC)CC[C@H]1CC(O)Cc1ccnc2cc(O)c(OC)cc12 (stereo not given in full),-0.12
11,CCc1ccc(NC(=O)c2cccc(CN3CCCN(CC4CCCCC4)CC3)c2)cc1,1.36
12,CCNc1cc(C(=O)N[C@@H](Cc2ccccc2Cl)[C@H](O)CNC2CCCCC2)cc(N2CCCCS2(=O)=O)c1,0.45
13,CN(C)C1CCN(Cc2ccc(N3CCN(Cc4cccc5[nH]ccc45)CC3)nc2)CC1,1.46
14,CCN(CC)CCN(Cc1ccc(-c2ccc(C(F)(F)F)cc2)cc1)C(=O)Cn1c(CCc2cccc(F)c2F)cc(=O)cc1-c1ccccc1,3.45
15,CC(C)C1c2ccc(O)cc2CC2C(=O)N(C3CCCCC3)C(=O)N21 (stereo not given),-1
16,Cc1cc(NCCC(=O)NCCc2ccccc2)nc(NCCc2ccc(F)cc2)n1,3.87
17,Fc1ccc2[nH]c(-c3ccc(-c4ccc(CNCCc5cccnc5)cc4)s3)nc2c1,3.19
18,CSc1cccc(NC(=O)c2cc3ccccc3oc2=O)c1,0.06
19,O=C(NCCCCN1CCC(c2ccc3c(c2OCC2CC2)CCCC3)CC1)c1ccc(NC(=O)c2ccc(Cl)cc2)cc1,6.44
20,CC1CN(c2cnn(Cc3ccc(NC(=O)Nc4ccc(F)cc4[N+](=O)[O-])cc3)c(=O)c2Cl)CC(C)N1 (stereo not given),1.28

# Molecular target: Glucose transporter (Leishmania mexicana) (UniProt O61059)
# Assay: ST_JUDE_LEISH: Cytotoxicity at 2uM final concentration against transgenic Leishmania Mexicana promastigotes LmGT2 that are glucose transport deficient and complemented with the L. Mexicana glucose transporter 2. Activity is measured by DNA content using SYBR green in vitro
# Assay type: functional
row,SMILES,inhibition [%]
1,Cc1cccc2nc(-c3ccc(-c4ccc(NC(=O)C(C)CN(C)C)cc4)s3)[nH]c12 (stereo not given),3.65
2,CCOc1cc(Br)c(C(C)NC(=O)c2ccccc2)cc1OCC (stereo not given),1.97
3,O=C(/C=C/c1ccc(Cl)c(Cl)c1)NCCCCCN1CCCC(CNS(=O)(=O)c2ccc(F)cc2)C1 (stereo not given),1.39
4,Cc1cc(N)c2cc(NC(=O)c3ccc4ccccc4c3)ccc2n1,3.57
5,COc1ccccc1CNC(=O)C(=O)Nc1c(-c2ccccc2)[nH]c2ccccc12,-1.57
6,CN(CCC(O)c1ccc(Cl)c(Cl)c1)CC1CC1C(=O)c1ccccc1 (stereo not given),5.49
7,Fc1ccc2[nH]c(-c3ccc(-c4cccc(CN5CCN(c6ccncc6)CC5)c4)cc3)nc2c1,4.07
8,N#Cc1ccc(N(CCOC(=O)c2ccc(Br)s2)Cc2ccccc2C(F)(F)F)cc1C(F)(F)F,3.28
9,Cc1cc(CNC(=O)[C@H](CC2CCCCC2)Nc2ccc(C#N)c3ccccc23)c(C(F)(F)F)o1,-1.16
10,CN1CCN(c2nsc3ccc(-c4ccc(NC(=O)Nc5cc(C(F)(F)F)ccc5F)cc4)cc23)CC1,2.12
11,O=C(Nc1cc(Cl)cc(Cl)c1)Nc1ccnc2ccccc12,-2.71
12,CC(C)(C)OC(=O)C1CCCN(Cc2ccc(-c3cccc(-c4nc5ccccc5[nH]4)c3)cc2)C1 (stereo not given),0.78
13,O=S(=O)(NCCN1CCCC1)c1cccc(-c2ccc(CNCc3ccsc3)cc2)c1,3.02
14,CCOCCCNc1sc(S(=O)(=O)c2ccccc2)nc1S(=O)(=O)c1ccc(C)cc1,9.56
15,CC(C)(C(=O)Nc1ccc(C2CCC(NCC3CC3)CC2)c(Cl)c1)c1cccc(OC(F)F)c1 (stereo not given),9.65
16,Cc1cc(CN2C(=O)C(c3ccccc3)(c3ccccc3)N=C2N)c(C(F)(F)F)o1,6.9
17,Cc1nnc2c(NC(=O)NC3CCCC3)cc3ccc(-c4cccc(CN5CCN(C)CC5)c4)cc3n12,5.53
18,CC(=O)Nc1ccc(CN2CCC(NC(=O)c3ccc(-c4cccc(C(F)(F)F)c4)s3)CC2)cc1,-4.9
19,O=C(CCc1c[nH]cn1)Nc1cccc(-c2ccc(-c3nc4ccccc4[nH]3)cc2)c1,6.77
20,COc1cc(NC(=O)c2c(-c3c(Cl)cccc3Cl)noc2C)c(OC)cc1Cl,3.12

row,SMILES,inhibition [%]
1,O=C(NCCCCN1CCC(c2ccc3c(c2OC(=O)c2ccc(NC(=O)c4ccc(Cl)cc4)cc2)CCCC3)CC1)c1ccc(NC(=O)c2ccc(Cl)cc2)cc1,3.18
2,CN(c1ccc2c(c1)nc(Nc1cc(C(C)(C)C)on1)n2C)c1ccnc(Nc2ccc(CS(C)(=O)=O)cc2)n1,-1.74
3,Cn1nccc1C(=O)NCCNCc1cccc(-c2csc(-c3nc4ccccc4[nH]3)c2)c1,7.22
4,O=C(NCC1CCN(CCN2CCC(c3cn(CCO)c4ccccc34)CC2)CC1)c1ccc(-c2ccc(C(F)(F)F)cc2)cc1,3.71
5,COc1ccc2[nH]ccc(=NN=Cc3cccc(Cl)c3)c2c1,11.7
6,N=C(NCCc1ccc(Cl)cc1)c1ccc(Cl)c(Cl)c1,1.15
7,Cc1cc(NC(=O)Nc2cccc(Cl)c2Cl)c2ccccc2n1,2.66
8,O=C(NCCc1ccc(O)cc1)n1c2ccccc2c2ccccc21,1.38
9,CC[C@H](C)CNC(=O)c1cncc(-c2ccc(CNCC3CNCCCO3)cc2)c1 (stereo not given in full),-0.99
10,C=C[C@H]1CN(CCCCCCC)CC[C@H]1CC(O)Cc1ccnc2cc(O)c(OC)cc12 (stereo not given in full),0.32
11,CCc1ccc(NC(=O)c2cccc(CN3CCCN(CC4CCCCC4)CC3)c2)cc1,-2.12
12,CCNc1cc(C(=O)N[C@@H](Cc2ccccc2Cl)[C@H](O)CNC2CCCCC2)cc(N2CCCCS2(=O)=O)c1,-2.07
13,CN(C)C1CCN(Cc2ccc(N3CCN(Cc4cccc5[nH]ccc45)CC3)nc2)CC1,2.99
14,CCN(CC)CCN(Cc1ccc(-c2ccc(C(F)(F)F)cc2)cc1)C(=O)Cn1c(CCc2cccc(F)c2F)cc(=O)cc1-c1ccccc1,-1.71
15,CC(C)C1c2ccc(O)cc2CC2C(=O)N(C3CCCCC3)C(=O)N21 (stereo not given),-0.94
16,Cc1cc(NCCC(=O)NCCc2ccccc2)nc(NCCc2ccc(F)cc2)n1,2.22
17,Fc1ccc2[nH]c(-c3ccc(-c4ccc(CNCCc5cccnc5)cc4)s3)nc2c1,3.21
18,CSc1cccc(NC(=O)c2cc3ccccc3oc2=O)c1,-3.2
19,O=C(NCCCCN1CCC(c2ccc3c(c2OCC2CC2)CCCC3)CC1)c1ccc(NC(=O)c2ccc(Cl)cc2)cc1,8.96
20,CC1CN(c2cnn(Cc3ccc(NC(=O)Nc4ccc(F)cc4[N+](=O)[O-])cc3)c(=O)c2Cl)CC(C)N1 (stereo not given),2.58
